What all share (experiment): qHTS profiling for inhibitors of Plasmodium falciparum proliferation (AID 504749); note: nearly all actives have a fitted effect of over 60% in size
What all share (conditions): P. falciparum in erythrocytes, SYBR Green DNA, 72 h; series mostly up to 28.7 µM
(Quantitative high-throughput screening tests each substance at several concentrations.)

For one assay, the system named is CP262. The essentials: (§1)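 P. falciparum-infected erythrocytes (0.3% parasitemia, 2.5% hematocrit) incubated with compound 72 h at 37 C, 5% CO2. Parasite DNA detected by SYBR Green after lysis, overnight at room temperature; normalised to 0.29 uM artemisinin and DMSO.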
The next assay concerns CP286. The essentials: as §1
The next assay relates to CP315. The essentials:
as §1

The subject of a further assay is DIV14. The method in brief: as §1
The subject of a further assay is DIV17. The essentials: as §1
The subject of a further assay is DIV30. The method in brief:
as §1

The test system of another assay is CP252. The essentials: as §1
For another assay, the system named is CP260. The method in brief:
as §1

Another assay deals with CP268. The essentials: as §1
The next assay concerns CP269. The essentials: as §1
For another assay, the system named is CP291. The essentials:
as §1

A further assay deals with CP297. The method in brief: as §1
In another assay the test system is CP325. The essentials: as §1
Another assay deals with CP329. The essentials: as §1
A further assay has as its system CP335. The essentials: as §1
The test system of another assay is CP256. The essentials:
as §1

The next assay has as its system CP265. The method in brief: as §1
The next assay concerns CP266. The essentials:
as §1

The next assay deals with CP305. The method in brief: as §1
The test system of the next assay is DFO2036. The essentials:
as §1

Inconclusive results are not listed. The source made the active and inactive calls. Calls come from the whole dose curve; as a rule, active = well fitted inhibition curve with a large enough effect; inconclusive = small, poorly fitted or top-dose-only effect; inactive = flat fitted curve, though single readings scatter.
Potency is the fitted concentration of half-maximal effect.

For `CCc1cccc(N(C)C(N)=Nc2cccc3ccccc23)c1`, the Potency result in the assay on CP262 and in the assay with CP315 was “inactive” in each case. Further, the Potency was 8.91 µM (active) in the assay on CP286, 1.51 µM (active) with DIV14, 1.35 µM (active) in the assay with DIV17 and 7.57 µM (active) in the assay on DIV30.

With `COC(=O)[C@H]1[C@H]2C[C@@H]3c4[nH]c5cc(OC)ccc5c4CCN3C[C@H]2C[C@@H](OC(=O)c2cc(OC)c(OC)c(OC)c2)[C@@H]1OC`, the Potency with CP252 was 11.2 µM (active); in the assay on CP260, 11.2 µM (active); in the assay on CP268, 15.1 µM (active); with CP269 it was 9.53 µM (active); in the assay with CP286 it was 11.2 µM (active); in the assay with CP291, 15.1 µM (active). Moreover, the Potency was 3.38 µM (active) in the assay on CP297; 16.9 µM (active) in the assay with CP315; 13.5 µM (active) with CP325; 13.5 µM (active) in the assay on CP329; 8.49 µM (active) in the assay on CP335; 1.69 µM (active) with DIV14. Moreover, the Potency is 1.51 µM (active) with DIV17 and 1.07 µM (active) with DIV30.

For the compound `CCCCCCCC/C=C\CCCCCCCC(=O)NCc1ccc(O)c(OC)c1`, the Potency is 11.2 µM (active) in the assay with CP256 and 10 µM (active) with CP265. The Potency entry in the assay with CP262, with CP266, in the assay on CP268, in the assay with CP269, in the assay with CP297 and in the assay with CP305 was “inactive” each time. In addition, the Potency result in the assay on CP315, in the assay on CP325, in the assay with CP329, in the assay with DIV17 and with DIV30 was “inactive” in each case.

For `NC(N)=N/N=C/c1c(Cl)cccc1Cl`, the Potency in the assay with CP262 is 13.5 µM (active); in the assay on CP286, 11.2 µM (active).

For the compound `COc1cc(C(=O)OCCCN2CCCN(CCCOC(=O)c3cc(OC)c(OC)c(OC)c3)CC2)cc(OC)c1OC`, the Potency with CP260 was 10 µM (active); with CP265, 11.2 µM (active); in the assay on CP269, 7.57 µM (active); in the assay on CP286 it was 10 µM (active); in the assay with CP335, 4.78 µM (active); in the assay on DIV14 it was 9.53 µM (active). Moreover, the Potency in the assay with DIV17 was 12 µM (active).

For `CNCCC(Oc1ccccc1OC)c1ccccc1` (configuration not stated), the Potency result in the assay with CP262, with CP266, in the assay on CP297 and with CP315 was “inactive” in each case. Further, the values for the Potency in the assay with DIV14 and in the assay with DIV17 were 4.78 µM (active) and 8.49 µM (active), respectively.

For `CCOC(=O)C1=C(C)NC(C)=C(C(=O)OC)C1c1cccc([N+](=O)[O-])c1` (configuration not stated), the Potency with CP252 is 11.2 µM (active). For the same compound, the Potency result with CP266 and with CP315 was “inactive” throughout.

Regarding `Cc1nc2sccn2c(=O)c1CCN1CCC(=C(c2ccc(F)cc2)c2ccc(F)cc2)CC1`, the Potency result in the assay with CP256, with CP266, in the assay on CP268, with CP305, in the assay with CP315 and with CP325 was “inactive” in each case. Further, in the assay with CP329, the Potency result is “inactive”. The Potency in the assay on DIV17 is 16.9 µM (active).

Regarding `CCOC(=O)c1cnc2c(cnn2CC)c1NN=C(C)C`, the Potency entry in the assay on CP252, with CP256, in the assay with CP262, in the assay with CP265, in the assay with CP266 and in the assay with CP269 was “inactive” in each case. Further, the Potency entry in the assay with CP291, with CP305, with CP315, with CP325, in the assay on CP329 and in the assay with CP335 was “inactive” throughout. Also, the Potency result in the assay on DFO2036 and in the assay on DIV30 was “inactive” each time.

`COCCOC(=O)C1=C(C)NC(C)=C(C(=O)OC(C)C)C1c1cccc([N+](=O)[O-])c1` (configuration not stated): the Potency entry in the assay with CP256, with CP262, in the assay with CP266 and with CP329 was “inactive” throughout. Besides, the Potency is 4.78 µM (active) with CP335, 13.5 µM (active) in the assay with DIV14, 13.5 µM (active) in the assay on DIV17 and 12 µM (active) with DIV30.

For `CCC(=O)c1ccc2c(c1)N(CCCN(C)C)c1ccccc1S2`, the Potency with CP260 is 11.2 µM (active); with DIV14 it was 6.01 µM (active); with DIV17, 4.78 µM (active). The Potency result in the assay on CP262, with CP266, with CP297 and in the assay with CP315 was “inactive” in each case.

As for `CCCC(C(=O)OCCN(CC)CC)(c1ccccc1)c1ccccc1`, the Potency in the assay with CP265 is 10 µM (active); in the assay on CP269 it was 12 µM (active); with CP286, 12.6 µM (active); in the assay with CP291, 13.5 µM (active); in the assay with CP335 it was 8.49 µM (active); in the assay on DIV14, 8.49 µM (active). For the same compound, the figures for the Potency in the assay with DIV17 and with DIV30 were 7.57 µM (active) and 13.5 µM (active), respectively.

As to `O=C(O)CN(CCN(CC(=O)O)CC(=O)O)CCN(CC(=O)O)CC(=O)O`, the Potency result with CP252, with CP260, with CP266, with CP269, with CP286 and in the assay with CP297 was “inactive” throughout. Moreover, the Potency result in the assay with CP315, with CP325, with CP329, with CP335, with DFO2036 and in the assay with DIV14 was “inactive” throughout. The Potency entry in the assay on DIV30 is “inactive”. The Potency in the assay on CP256 was 11.2 µM (active).

As for `CC(C)[N+](C)(CCOC(=O)C1c2ccccc2Oc2ccccc21)C(C)C`, the Potency result in the assay with CP266, in the assay with CP315 and in the assay with DIV30 was “inactive” throughout.

Regarding `CCCN1C[C@H](CSC)C[C@@H]2c3cccc4[nH]cc(c34)C[C@H]21`, the figures for the Potency with CP256 and with DIV17 were 8.91 µM (active) and 7.57 µM (active), respectively. In addition, the Potency entry in the assay with CP262, in the assay with CP266, in the assay on CP269, in the assay with CP297, in the assay on CP305 and in the assay with CP315 was “inactive” each time. In addition, the Potency entry in the assay with CP325, with CP329 and in the assay with DFO2036 was “inactive” in each case.

For `CN(C)CC/C=C1\c2ccccc2COc2ccccc21`, the Potency entry in the assay with CP256, in the assay with CP262, with CP266, in the assay with CP297, with CP315 and in the assay with DFO2036 was “inactive” in each case. The Potency in the assay on CP265 was 11.2 µM (active).

Regarding `CC(C)NNC(=O)c1ccncc1`, the Potency entry in the assay on CP260, in the assay with CP262, with CP265, in the assay on CP266, in the assay on CP268 and in the assay on CP269 was “inactive” throughout. Besides, the Potency entry with CP286, with CP291, in the assay with CP297, in the assay on CP305, in the assay with CP315 and in the assay on CP325 was “inactive” throughout. The Potency entry with CP329, in the assay on CP335, with DIV14, in the assay on DIV17 and in the assay on DIV30 was “inactive” each time. For the same compound, in the assay on DFO2036, the Potency was 7.94 µM (active).

With `CN(C)CCCN1c2ccccc2Sc2ccccc21`, the Potency entry in the assay with CP262, in the assay on CP266 and in the assay with CP297 was “inactive” in each case. Further, the Potency with CP265 is 2.82 µM (active); with DIV14, 1.81 µM (active); with DIV17, 2.87 µM (active).

On to `NC(N)=NC(=O)Cc1c(Cl)cccc1Cl`, for which the Potency in the assay on CP256 is 12.6 µM (active); in the assay with CP260 it was 10 µM (active); in the assay on CP262 it was 4.26 µM (active); in the assay with CP329, 6.01 µM (active); in the assay with CP335 it was 9.53 µM (active); in the assay with DFO2036, 10 µM (active). For the same compound, the Potency result with CP266, in the assay with CP268, with DIV14 and in the assay on DIV17 was “inactive” throughout.

For the compound `CCCCNc1c(C(=O)OCC)c(C)nc2c1cnn2CC`, the Potency result in the assay on CP252, with CP256, in the assay with CP262, in the assay on CP265, in the assay on CP266 and with CP268 was “inactive” in each case. The Potency entry in the assay with CP269, in the assay on CP286, in the assay with CP291, in the assay on CP297, with CP305 and in the assay with CP315 was “inactive” throughout. In addition, the Potency entry with CP325, with CP329, in the assay on DFO2036, in the assay on DIV14 and with DIV30 was “inactive” in each case.
